Assay results taken from the supplement of paper PMC11417369.
± gives the standard deviation of the averaged measurements. Whole data set: some 25,000 sequences, median “ln(normalized median fluorescence intensity)” near 8.6, cut for the highest 2% near 10. The sample holds the highest values, similar sequences and a random draw of the others, so the mix is not that of the screen.

The sequences below were run on PfAP2-EXP AP2 domain (GST-tagged) (assay: gcPBM binding intensity (ln(normalized median fluorescence intensity)); higher = stronger DNA binding).
Summary of the method: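 Binding intensity is the highest Masliner-normalised natural-log median intensity over replicate spots in either probe orientation. To obtain it, GST-tagged P. falciparum DNA-binding domains made in E. coli were incubated for 1 h on an Agilent 4 × 180k array of primer-extended double-stranded 36-bp intergenic genomic probes plus negative controls. Detection used Alexa488 anti-GST antibody with scanning at 488 nm.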

| Sequence | gcPBM binding intensity (ln) |
| --- | --- |
| AAATAAAAATTACAAGCATGCATTTTCCTATTTGCA [TGCATGCA_site861] | 8.56 ± 0.46 |
| ATATATATATATGATACATGCATATATTTTTTCTTC [TGCATGCA_site216] | 9.99 ± 0.13 |
| TTTTTTTAATTAGTTTGTACATATTGTTATAATATA [XGTACX_site6294] | 8.56 ± 0.4 |
| GTATATAAGTATATATGTACATATATTTTATATATA [XGTACX_site4745] | 8.42 ± 0.23 |
| TAAAAAATAAATATATGTACATATTTATTTTTTTTT [XGTACX_site850] | 8.21 ± 0.35 |
| AATTAAAAAATTATCACACATATATATATATATATA [CACACA_site5789] | 10.3 ± 0.52 |
| AAAAAATTATAAAAGTGTACATATATATATATATAT [XGTACX_site154] | 10 ± 0.38 |
| AACCACATACATATAACACACATATACAATATATAT [CACACA_site8607] | 8.55 ± 0.45 |
| ATATAAACACTGAATGCATGCACATATATATATATA [TGCATGCA_site940] | 10.45 ± 0.049 |
| CATATTCCCCCCCACACACACACACGCATACATACC [CACACA_site7148] | 11.1 ± 0.19 |
| TACATAAATTTTAATACATGCAAATAAAATATATAA [TGCATGCA_site131] | 8.88 ± 0.4 |
| TAATATCTACATATATGTACATATATATATATATAT [XGTACX_site7979] | 9.94 ± 0.4 |
| AAGTATTTTTTTACATGTACATATATATATATATAT [XGTACX_site5065] | 10.2 ± 0.26 |
| TCCTTAAAAATCTAAAAAGAAAAAAACATATATTTT [GTGCAC_negctrl_site123] | 8.04 ± 0.45 |
| TTACATACAATTGGTGTGCACATATATATATATATA | 10.3 ± 0.33 |
| TTATATTATACATACACACCCATATAATATGTTTTT [CACACA_site4636] | 8.73 ± 0.42 |
| ATTTAAAAAAAAACGGAATTTTTTTTTTTTTTAAAG [XGTACX_negctrl_site91] | 8.06 ± 0.51 |
| AAAAACTTAATATTCACACATATATATATATATATA [CACACA_site5240] | 10.2 ± 0.45 |
| TACTGATCCACATTTATACACACCTCGGTTTGTAGA [CACACA_site417] | 8.56 ± 0.4 |
| AAATATACATACATATGTACATATATATATATATAT [XGTACX_site8202] | 10.1 ± 0.45 |
| ATATTGAATTCCAACACATGCAAAACTTTCGGTTTT [TGCATGCA_site485] | 8.8 ± 0.38 |
| TAGTAATATGTATCCATACACACATACATTTTATTT [CACACA_site873] | 8.52 ± 0.41 |
| ATTCTATATTTAAATGCATGCACTTTCTATTTTTTT [TGCATGCA_site435] | 10.6 ± 0.52 |
| ATGTGTGTATTTTATAGTACAGTTACAAGCATTTTT [XGTACX_site6351] | 8.57 ± 0.35 |
| ATAAAAAAAAATAGCACACATAAATATATTATATAT [CACACA_site767] | 8.66 ± 0.35 |

| Sequence | gcPBM binding intensity (ln) |
| --- | --- |
| ATAAATCTACACCGCACACAAAAACAACAAATATTA [CACACA_site5396] | 8.64 ± 0.58 |
| TATATATATATATATACACACATATACATATTGTTT [CACACA_site3499] | 10.2 ± 0.32 |
| ATTATTTAGAAATGAGCACACAAAAAGAAGAATTTT [CACACA_site7913] | 8.65 ± 0.52 |
| AAAAAAAAATTAAAAACACACATATATATATATATA [CACACA_site1580] | 10.2 ± 0.39 |
| ATAATGTAGAACTAGAGTACATAAAAAAATAAACAT [XGTACX_site5205] | 9.06 ± 0.47 |
| TTATAAAAAAAAAAAAAAAATATATATATATATATA [XGTACX_negctrl_site592] | 10.3 ± 0.13 |
| GTGTAATATATTTTTCGTACATATTATATATATATA [XGTACX_site1675] | 9.8 ± 0.37 |
| AAATTTGAAGAATATTGTACGCATAATAATTAAATA [XGTACX_site4300] | 8.82 ± 0.41 |
| TTTTAATTAAAACACACACACACATATATATATATA [CACACA_site2291] | 10.2 ± 0.23 |
| ATGATATGGATAAATACACACAATAAAATAATGTCT [CACACA_site6786] | 8.71 ± 0.43 |
| TATTCCTAATTTAAAAGTACATATATATATATATAT [XGTACX_site3008] | 10.2 ± 0.54 |
| TTTTAAAACAATGAGATTCCTTTCTTTTTTTCTTTT [CACACA_negctrl_site1320] | 7.96 ± 0.59 |
| AACACTTCTTATTTATGTACTTAATTCCCAACGGAA [XGTACX_site4818] | 8.87 ± 0.46 |
| AAAAAAAAATGAAAAGAAAAAAAAAGAAAAAAGGGA [CACACA_negctrl_site287] | 8.61 ± 0.67 |
| TATATATATATATGTTGTACATATTTAAATGTTTAT [XGTACX_site5437] | 10.2 ± 0.2 |
| AGTAGTCTGGAGAAGAGTACACAGTATCTGGTAGCT [XGTACX_site2042] | 8.48 ± 0.47 |
| AGTAGCATATTCTATTGTACATATATATATATATAT [XGTACX_site2980] | 10.2 ± 0.56 |
| ATATTAAACAAACACACACACATATATATATATATA [CACACA_site3383] | 10.2 ± 0.26 |
| TAAGTTCCCTTTGAATGTACATATAATGAAAAGAAA [XGTACX_site826] | 8.76 ± 0.37 |
| CGTATTATTATATAAACACACAAGGGGGCATGTATA [CACACA_site745] | 9.83 ± 0.042 |
| TAATAAAAAATATATACACACAAATAAATAAATAAA [CACACA_site4037] | 8.75 ± 0.62 |
| AAAAATAAAATATATACACACATATATATATATATA [CACACA_site2943] | 10.2 ± 0.64 |
| CGCATGCAATGTTAATGTACATATATATATATATGT [XGTACX_site3316] | 9.395 ± 0.049 |
| ACTAAAAGATATATAATTTCTTTCTTATTTATTTTT [CACACA_negctrl_site842] | 8.1 ± 0.35 |
| CACACCCACCAACACACACACACACCCACCCATATA [CACACA_site366] | 8.61 ± 0.57 |
